HCV inh: qHTS Assay for Inhibitors of Hepatitis C Virus (HCV). Potency, µM (doses to about 41.8 µM), for inactives: top-dose activity change, negative = inhibition, usual class: inhibitors. 340,000 tested, 3.4% active. Huh7.5.1 HCVcc-Cre infection, luciferase reporter, 44 h
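Infectious HCVcc-Cre (~0.5 moi) was added to cells just after compound, with cells seeded 4 h earlier at 1,000 per well. Luciferase activity after 44 h culture reported infection; substrate was incubated 15 min at room temperature before reading.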
Pf growth 96h: Primary qHTS for delayed death inhibitors of the malarial parasite plastid, 96 hour incubation; 320,000 tested, 6.9% active; Potency, µM (series often up to 28.7 µM), without a hit: top-dose activity change, negative = inhibition, most hits filed as inhibitors; P. falciparum luciferase reporter growth, 96 h
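P. falciparum expressing integrated firefly luciferase grown in erythrocytes (2% hematocrit, 0.05% parasitemia final) with compounds for 96 hours at 37 C, 5% CO2. Growth inhibition read as loss of luminescence after adding luciferase detection reagent.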
AMA1-RON2 inh: qHTS for Inhibitors of AMA1-RON; Towards Development of Antimalarial Drug Lead: Primary Screen. Plasmodium falciparum AMA1 (3D7) - RON2 peptide interaction. 360,000 tested, 0.2% active. Potency, µM (highest dose often 58.2 µM), for inactives: at the highest dose activity change, negative = inhibition, actives largely listed as inhibitors. AlphaScreen AMA1-biotinylated RON2 peptide binding. AID 720542, 2013;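 note: 0% = vehicle wells and -100% = peptide control; nearly all actives have a fitted effect of over 45% in size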
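AMA1 (3D7) with his tag at 25 nM final met compounds first, then biotinylated RON2 peptide at 25 nM; detection used donor plus acceptor beads, 10 µg/mL apiece, read by AlphaScreen after 30 min at room temperature.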
Pf growth 48h: Primary qHTS for delayed death inhibitors of the malarial parasite plastid, 48 hour incubation; 310,000 tested, 5.9% active; P. falciparum luciferase growth in erythrocytes, 48 h; Potency, µM (doses to about 28.7 µM), for the others: at the highest dose activity change, negative = inhibition, most hits filed as inhibitors
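Parasite viability was followed by luminescence of a genomically integrated firefly luciferase. Cultures held 0.1% parasitemia at 2% hematocrit (final), incubated under 5% CO2 at 37 C.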
An asterisk follows results filed as active; [ ] = dose if it differs, or a comment. Most compounds without a hit are left out; they make up all but 11% or so of the library. Calls come from the whole dose curve; as a rule, active = well fitted curve in the direction sought with a large enough effect; inconclusive = small, poorly fitted or top-dose-only effect, or another doubt; inactive = no such curve, though single readings can be large; an effect the other way counts as inactive or inconclusive. Unless noted, % is set by controls: 0 for no effect and ±100 for the full control effect; potency is the fitted concentration of half-maximal effect.

How did Cc1ccc(O)c(CNCCNCc2cc(C)ccc2O)c1 do in these assays?
HCV inh: inconclusive; Pf growth 96h: 2.6µM*; AMA1-RON2 inh: 114%; Pf growth 48h: 7.4µM*

What do the screens show for `S=C(NCCN1CCOCC1)Nc1ccccc1Cl`?
HCV inh: 12%; Pf growth 96h: 1%; AMA1-RON2 inh: -2%; Pf growth 48h: 15%

What do the screens show for `c1ccc2c(c1)Sc1ccccc1N2CC1CN2CCC1CC2` (stereo not given)?
HCV inh: 16%; Pf growth 96h: 13µM*; AMA1-RON2 inh: -13%; Pf growth 48h: 12µM*

How did O=c1oc2cc(Oc3c([N+](=O)[O-])cc(C(F)(F)F)cc3[N+](=O)[O-])ccc2c2c1CCCC2 do in these assays?
HCV inh: 3.2µM*; Pf growth 96h: inconclusive; AMA1-RON2 inh: -10%; Pf growth 48h: 71%

Results for C/C(=N\NC(=O)CN1CCN(Cc2ccc(C)cc2)CC1)c1ccncc1 ?
HCV inh: 23%; Pf growth 96h: 28%; AMA1-RON2 inh: 6%[2.32 µM]; Pf growth 48h: -1%

Results for CO[C@@]12[C@H](COC(N)=O)C3=C(C(=O)C(C)=C(N)C3=O)N1C[C@@H]1N[C@@H]12 ?
HCV inh: 6%; Pf growth 96h: 5.2µM*; AMA1-RON2 inh: -5%; Pf growth 48h: 13µM*

What do the screens show for `O=C(NC(=O)c1ccc(Cl)cc1)OC1CCCCC1`?
HCV inh: 17%; Pf growth 96h: 24%; AMA1-RON2 inh: 3%; Pf growth 48h: 13%

Results for O=C1CCC([N+](=O)[O-])C(c2cc(Br)ccc2F)N1 (stereo not given) ?
HCV inh: 7%; Pf growth 96h: 10%; AMA1-RON2 inh: 17%; Pf growth 48h: 25%

How did COC(=O)C(c1ccccc1)C(C(=O)OC)c1ccccc1 (stereo not given) do in these assays?
HCV inh: 18%; Pf growth 96h: 0%; AMA1-RON2 inh: 0%; Pf growth 48h: 25%

Results for CC(NC(=S)NC1CCCCC1)c1ccc(C(C)(C)C)cc1 (stereo not given) ?
HCV inh: inconclusive; Pf growth 96h: -7%; AMA1-RON2 inh: 72%; Pf growth 48h: 5.9µM*

How did CCS(=O)(=O)c1nc(S(=O)(=O)c2ccc(C)cc2)c(NCCCN2CCOCC2)s1 do in these assays?
HCV inh: -12%; Pf growth 96h: inconclusive; AMA1-RON2 inh: -1%; Pf growth 48h: inconclusive

Results for Cc1nc2cc(C(F)(F)F)ccc2n1C1CCN(Cc2nnnn2Cc2cccs2)CC1 ?
HCV inh: 9%; Pf growth 96h: -89%; AMA1-RON2 inh: 8%; Pf growth 48h: 9.3µM*

Results for CC(=O)Nc1ccc(-n2c(C)nc(=O)c(-c3ccccc3)c2C)cc1 ?
HCV inh: 0%; Pf growth 96h: 5.2µM*; AMA1-RON2 inh: -7%; Pf growth 48h: -12%

Results for c1ccc(Cn2cc(CSc3ccccc3)nn2)cc1 ?
HCV inh: 13%; Pf growth 96h: 92%; AMA1-RON2 inh: 2%; Pf growth 48h: 50%

What do the screens show for `CCN(CC)CCN1C(=O)c2oc3ccccc3c(=O)c2C1c1cccc(Br)c1` (stereo not given)?
HCV inh: 10%; Pf growth 96h: 0.93µM*; AMA1-RON2 inh: 14%; Pf growth 48h: inconclusive

Results for O=C(Nc1ccc2c(c1)OCCO2)c1[nH]c(C(F)(F)F)nc1-c1ccccc1 ?
AMA1-RON2 inh: -9%

How did COC(C[C@H](O)C[C@@H](O)COCc1ccccc1)OC do in these assays?
HCV inh: 11%; Pf growth 96h: 87%; AMA1-RON2 inh: 15%; Pf growth 48h: 43%

Results for C=CCSC1=C(C#N)C(c2ccc(OCC)cc2)CC(=O)N1 (stereo not given) ?
HCV inh: -2%; Pf growth 96h: 7.4µM*; AMA1-RON2 inh: 14%

What do the screens show for `Cc1cc(C)n(-c2ccc(C(=O)Nc3ccc(S(=O)(=O)N(C)C)cc3)cc2)n1`?
HCV inh: inconclusive; Pf growth 96h: inconclusive; AMA1-RON2 inh: -14%; Pf growth 48h: 15µM*

Results for CC(=O)N1N=C(c2ccc([N+](=O)[O-])cc2)CC1c1ccccc1Cl (stereo not given) ?
HCV inh: -27%; Pf growth 96h: -27%; AMA1-RON2 inh: -11%; Pf growth 48h: inconclusive

How did CCCCc1ccccc1NC(=S)NC1CCCC1 do in these assays?
HCV inh: -26%; Pf growth 96h: inconclusive; AMA1-RON2 inh: 40%; Pf growth 48h: 9.3µM*

Results for COC(=O)[C@]1(Cc2ccccc2)N[C@H](c2ccc(-c3cc(C(C)=O)cs3)cc2)[C@@H]2C(=O)N(C)C(=O)[C@@H]21 ?
HCV inh: inconclusive; Pf growth 96h: inconclusive; AMA1-RON2 inh: 6%; Pf growth 48h: 9.3µM*

How did O=C1NC(c2ccccc2)=C(c2nc3ccccc3s2)C(c2ccc(O)cc2)N1 (stereo not given) do in these assays?
Pf growth 96h: 7.4µM*; AMA1-RON2 inh: 3%; Pf growth 48h: 2.1µM*

What do the screens show for `O=C(c1ccco1)N1CCN(S(=O)(=O)c2cccc(Cl)c2)CC1`?
HCV inh: 16%; Pf growth 96h: 0%; AMA1-RON2 inh: -12%; Pf growth 48h: 14%

How did CCN(C1CCS(=O)(=O)C1)S(=O)(=O)c1ccc2ccccc2c1 (stereo not given) do in these assays?
HCV inh: 11%; Pf growth 96h: 18%; AMA1-RON2 inh: 2%; Pf growth 48h: -1%

What do the screens show for `CC1CCCC(C)N1C(=O)Cn1c(SCC(=O)Nc2ccc3c(c2)OCO3)nc2ccccc21` (stereo not given)?
HCV inh: -15%; Pf growth 96h: 13µM*; AMA1-RON2 inh: 23%; Pf growth 48h: inconclusive

How did COc1ccccc1CC(=O)Nc1ccc(S(=O)(=O)N2CC(C)CC(C)C2)cc1 (stereo not given) do in these assays?
HCV inh: -16%; Pf growth 96h: inconclusive; AMA1-RON2 inh: -1%; Pf growth 48h: inconclusive

Results for O=C1CSC(c2cccs2)N1c1ccccc1 (stereo not given) ?
HCV inh: 4%; Pf growth 96h: 7.4µM*; AMA1-RON2 inh: 1%; Pf growth 48h: 6%

How did Cc1cc(C)nc(-n2nc(C)cc2NC(=O)c2cccc(S(=O)(=O)N(C)C)c2)n1 do in these assays?
HCV inh: -15%; Pf growth 96h: 2%; AMA1-RON2 inh: 4%; Pf growth 48h: inconclusive

What do the screens show for `CCOc1ccc(N2CC(C(=O)NCCc3ccc(S(N)(=O)=O)cc3)CC2=O)cc1` (stereo not given)?
HCV inh: 14%; Pf growth 96h: 48%; AMA1-RON2 inh: 2%; Pf growth 48h: 35%

What do the screens show for `CC1(C)OC(=O)N(c2ccccn2)C1(C)O` (stereo not given)?
HCV inh: 19%; Pf growth 96h: -15%; AMA1-RON2 inh: -1%; Pf growth 48h: 10%

Results for COc1ccc(N(CCCN2C(=O)c3cccc4cccc(c34)C2=O)C(=O)c2cccnc2)cc1 ?
HCV inh: inconclusive; Pf growth 96h: -24%; AMA1-RON2 inh: inconclusive; Pf growth 48h: inconclusive

Results for CN(CC(=O)Nc1n[nH]c(=S)s1)S(=O)(=O)c1cccc2cccnc12 ?
HCV inh: 1%; Pf growth 96h: 5.2µM*; AMA1-RON2 inh: 81%; Pf growth 48h: -5%

What do the screens show for `CCOC(=O)CN1CC23C=CC(O2)C(C(=O)NC2CCCCCC2)C3C1=O` (stereo not given)?
HCV inh: -1%; Pf growth 96h: inconclusive; AMA1-RON2 inh: 5%

Screening data from PubChem BioAssay.
